Inconclusive results are not listed. The source made the active and inactive calls. The calls were made as follows, unless noted: active = hit-call score of the fitted dose curve at least 0.9, where 1 is the maximum; inconclusive = response in the unintended direction; inactive = score below 0.9.
What was measured:
[1] = ATG_TCF_b_cat_CIS: Attagene CIS-FACTORIAL HepG2 Assay for human T-Cell-Factor with beta-catenin (TCF/b-cat) (AID 2282965; active = hit-call score of the fitted dose curve at least 0.9, where 1 is the maximum; inactive = score below 0.9); details: HepG2 TCF/beta-catenin cis-reporter transcription, actives raise or lower the signal
How it was run: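 Measured: reporter mRNA in HepG2 transiently transfected with cis-promoter reporter units, 24 h after chemical addition. Fitting was bidirectional, DMSO as negative control.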

[2] = ATG_TGFb_CIS: Attagene CIS-FACTORIAL HepG2 Assay for human Transforming Growth Factor (TGF) (AID 2282967; active = hit-call score of the fitted dose curve at least 0.9, where 1 is the maximum; inactive = score below 0.9); details: HepG2 Attagene CIS TGFb reporter, mRNA transcription; actives raise or lower the signal
How it was run: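 Liver HepG2 line, cis-factorial reporter panel, 24 h dosing. Quantitation: RT-PCR products labeled with 6-FAM, cut with HpaI, resolved by capillary electrophoresis; DMSO-referenced bidirectional analysis.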

[3] = ATG_VDRE_CIS: Attagene CIS-FACTORIAL HepG2 Assay for human Vitamin D Receptor Element (VDRE) (AID 2282968; active = hit-call score of the fitted dose curve at least 0.9, where 1 is the maximum; inactive = score below 0.9); details: HepG2 VDRE cis-reporter transcription, actives raise or lower the signal
How it was run: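 Measures endogenous factor activity through cis-element-driven reporter transcripts in transiently transfected HepG2. Cells are treated 24 h; reporter mRNA is quantified by RT-PCR and capillary electrophoresis; fitting is bidirectional.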

[4] = molecular target: Nuclear receptor subfamily 1 group I member 3 (Homo sapiens) (UniProt Q14994); test: ATG_CAR_TRANS: Attagene TRANS-FACTORIAL HepG2 Assay for human Constitutive Androstane Receptor (CAR) (AID 2282969); details: HepG2 Attagene TRANS-FACTORIAL CAR reporter;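 also: activators raise reporter mRNA above DMSO so AC50 marks induction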
How it was run: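 Signal is reporter mRNA induction relative to DMSO, measured 24 h after dosing by RT-PCR with fluorescent primer extension and capillary electrophoresis. Human HepG2 liver cells carried transiently transfected chimeric NR-Gal4/GAL4-UAS reporter constructs.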

[5] = molecular target: Estrogen receptor (Homo sapiens) (UniProt P03372); test: ATG_ERa_TRANS: Attagene TRANS-FACTORIAL HepG2 Assay for human Estrogen Receptor alpha (ERa) (AID 2282970); details: HepG2 Attagene TRANS ERa GAL4 reporter, mRNA
How it was run: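 Gal4-fusion ERa transactivation, measured as reporter transcript level in transiently transfected HepG2 cells. Exposure 24 h; RT-PCR plus capillary electrophoresis with fluorescence detection.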

[6] = molecular target: X-box-binding protein 1 (Homo sapiens) (UniProt P17861); test: ATG_Xbp1_CIS: Attagene CIS-FACTORIAL HepG2 Assay for human X-box Binding Protein 1 (XBP1) (AID 2282972; active = hit-call score of the fitted dose curve at least 0.9, where 1 is the maximum; inactive = score below 0.9); details: HepG2 XBP1 cis-element reporter, Attagene multiplex; actives raise or lower the signal
How it was run: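 Multiplexed cis-reporter readout in transfected HepG2 liver cells. Exposure lasted 24 hours. Activity in either direction was fitted against DMSO as negative control and baseline.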

[7] = ATG_M_19_TRANS: Attagene TRANS-FACTORIAL HepG2 Assay for M19 Transcription Factor (Internal Marker) (AID 2282974); details: HepG2 Attagene TRANS-FACTORIAL M19 internal marker reporter
How it was run: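 Reporter mRNA induction was measured in transfected HepG2 cells 24 h after dosing. Endpoint fitted upward relative to DMSO and serves as a background control within the multiplexed TRANS panel.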

[8] = ATG_GAL4_TRANS: Attagene TRANS-FACTORIAL HepG2 Assay for GAL4 (Internal Marker) (AID 2282976); details: HepG2 Attagene TRANS GAL4 internal marker reporter
How it was run: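 Background-control readout: GAL4-UAS reporter transcript in transiently transfected HepG2 cells after 24 h compound exposure. Measured by RT-PCR, 6-FAM primer extension, HpaI digest and capillary electrophoresis; gain-of-signal fit versus DMSO.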

[9] = molecular target: Hepatocyte nuclear factor 4-alpha (Homo sapiens) (UniProt P41235); test: ATG_HNF4a_TRANS: Attagene TRANS-FACTORIAL HepG2 Assay for human Hepatocyte Nuclear Factor 4 alpha (HNF4a) (AID 2282982); details: HepG2 HNF4a transactivation reporter, mRNA readout
How it was run: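 Multiplexed reporter assay: transfected HepG2, 24 h exposure, total RNA → oligo(dT) RT → PCR → 6-FAM extension → HpaI digest → CE fluorescence. DMSO = negative control.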

[10] = molecular target: Nuclear receptor subfamily 4 group A member 2 (Homo sapiens) (UniProt P43354); test: ATG_NURR1_TRANS: Attagene TRANS-FACTORIAL HepG2 Assay for human Nuclear Receptor Related Protein 1 (NURR1) (AID 2282985); details: HepG2 Attagene TRANS reporter, mRNA readout
How it was run: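 Measures transcriptional activation by an exogenous NR-Gal4 chimera in transfected HepG2 liver cells. After 24 h, reporter RNA is reverse-transcribed, amplified and resolved by capillary electrophoresis; DMSO defines baseline.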

[11] = molecular target: Transcriptional activator Myb (Homo sapiens) (UniProt P10242); test: ATG_Myb_CIS: Attagene CIS-FACTORIAL HepG2 Assay for human Myeloblastosis (Myb) Proto-Oncogene Transcription Factor (AID 2282986; active = hit-call score of the fitted dose curve at least 0.9, where 1 is the maximum; inactive = score below 0.9); details: HepG2 Attagene CIS-FACTORIAL Myb reporter transcription; actives raise or lower the signal
How it was run: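 Transiently transfected HepG2 cells, treated 24 h. Reporter mRNA quantified by RT-PCR/capillary electrophoresis; bidirectional fit relative to DMSO.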

[12] = ATG_TAL_CIS: Attagene CIS-FACTORIAL HepG2 Assay for human TAL Basal Promoter (AID 2282966; active = hit-call score of the fitted dose curve at least 0.9, where 1 is the maximum; inactive = score below 0.9;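 also: background control endpoint measuring basal TAL promoter reporter mRNA not a specific factor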); details: HepG2 Attagene cis-factorial TAL promoter reporter; actives raise or lower the signal
How it was run: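 Basal-promoter background-control endpoint from a multiplexed HepG2 reporter panel. Cells were exposed 24 h, then reporter mRNA was read by RT-PCR/CE fluorescence and fitted in both directions relative to DMSO.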

[13] = molecular target: Glucocorticoid receptor (Homo sapiens) (UniProt P04150); test: ATG_GR_TRANS: Attagene TRANS-FACTORIAL HepG2 Assay for human Glucocorticoid Receptor (GR) (AID 2282978); details: HepG2 Attagene TRANS GR reporter, mRNA transcription;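 also: activators score as hits since higher reporter transcript over DMSO is fitted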
How it was run: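 Reporter transcript levels, detected by fluorescence after RT-PCR and capillary electrophoresis, served as the endpoint. HepG2 cells bearing transfected GAL4-UAS reporters responsive to NR-GAL4 chimeras were incubated with compound 24 h; DMSO defined baseline.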

[14] = molecular target: Oxysterols receptor LXR-beta (Homo sapiens) (UniProt P55055); test: ATG_LXRb_TRANS: Attagene TRANS-FACTORIAL HepG2 Assay for human Liver X Receptor beta (LXRb) (AID 2282981); details: HepG2 Attagene TRANS GAL4-LXRb reporter, mRNA
How it was run: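 After 24 h of chemical treatment, transfected HepG2 cells yield total RNA; reporter cDNA is PCR-amplified, FAM-labelled, HpaI-cut and run on capillary electrophoresis. Signal reflects chimeric LXRb-Gal4 activity on GAL4-UAS reporters.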

[15] = ATG_M_06_TRANS: Attagene TRANS-FACTORIAL HepG2 Assay for M06 Transcription Factor (Internal Marker) (AID 2282983); details: HepG2 Attagene TRANS M06 internal marker reporter
How it was run: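 mRNA levels of a reporter transcript, quantified as FAM fluorescence on capillary electrophoresis, served as readout. HepG2 cells expressing exogenous GAL4-chimera reporter constructs were exposed for 24 h. Gain of signal over DMSO was evaluated.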

[16] = ATG_M_32_TRANS: Attagene TRANS-FACTORIAL HepG2 Assay for M32 Transcription Factor (Internal Marker) (AID 2282984); details: HepG2 Attagene TRANS M32 internal marker reporter
How it was run: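 Cell-based TRANS-format assay in HepG2: exogenous chimeric GAL4 reporter units transiently expressed, compounds applied 24 h. Reporter mRNA detected by RT-PCR plus capillary electrophoresis; this readout is an internal background marker.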

[17] = molecular target: Oxysterols receptor LXR-alpha (Homo sapiens) (UniProt Q13133); test: ATG_LXRa_TRANS: Attagene TRANS-FACTORIAL HepG2 Assay for human Liver X Receptor alpha (LXRa) (AID 2282980); details: HepG2 Attagene TRANS reporter, LXRa transactivation
How it was run: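 HepG2 cells transiently transfected with GAL4-UAS reporter units for chimeric NR-Gal4 proteins, exposed to chemicals for 24 h. Reporter mRNA quantified by RT-PCR and capillary electrophoresis; gain of signal fitted relative to DMSO.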

[18] = molecular target: Steroid hormone receptor ERR1 (Homo sapiens) (UniProt P11474); test: ATG_ERRa_TRANS: Attagene TRANS-FACTORIAL HepG2 Assay for human Estrogen-Related Receptor alpha (ERRa) (AID 2282971); details: HepG2 Attagene TRANS reporter, ERRa transactivation
How it was run: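 HepG2 cells transiently transfected with GAL4-UAS reporter units and chimeric NR-Gal4 constructs; after 24 hour compound incubation, reporter mRNA quantified by RT-PCR, fluorescent labelling and capillary electrophoresis, gain of signal versus DMSO.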

[19] = molecular target: Estrogen-related receptor gamma (Homo sapiens) (UniProt P62508); test: ATG_ERRg_TRANS: Attagene TRANS-FACTORIAL HepG2 Assay for human Estrogen-Related Receptor gamma (ERRg) (AID 2282977); details: HepG2 Attagene TRANS reporter, ERRg transactivation;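 also: hits increase reporter signal over DMSO so potencies reflect activators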
How it was run: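 Exogenous NR-Gal4 chimera activity was assessed in HepG2 cells bearing transfected GAL4-UAS reporters. After 24 h dosing, total RNA underwent RT-PCR, fluorescent primer extension and HpaI digestion before capillary electrophoresis, with gain of signal scored against DMSO.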

[20] = molecular target: Bile acid receptor (Homo sapiens) (UniProt Q96RI1); test: ATG_FXR_TRANS: Attagene TRANS-FACTORIAL HepG2 Assay for Farnesoid X Receptor (FXR) (AID 2282979); details: HepG2 Attagene TRANS FXR-GAL4 reporter transcription;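 also: hits raise reporter mRNA above DMSO so AC50 marks FXR activation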
How it was run: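 HepG2 cells were transiently transfected with GAL4-UAS reporters driven by chimeric NR-Gal4 proteins and dosed for 24 h. Reporter mRNA was quantified by RT-PCR, fluorescent labelling, HpaI digestion and capillary electrophoresis, with gain of signal scored versus DMSO.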

Measured: AC50

Oxysterols receptor LXR-alpha (Homo sapiens), sequence (Q13133 whole entry, looked up, the tested form may be a part): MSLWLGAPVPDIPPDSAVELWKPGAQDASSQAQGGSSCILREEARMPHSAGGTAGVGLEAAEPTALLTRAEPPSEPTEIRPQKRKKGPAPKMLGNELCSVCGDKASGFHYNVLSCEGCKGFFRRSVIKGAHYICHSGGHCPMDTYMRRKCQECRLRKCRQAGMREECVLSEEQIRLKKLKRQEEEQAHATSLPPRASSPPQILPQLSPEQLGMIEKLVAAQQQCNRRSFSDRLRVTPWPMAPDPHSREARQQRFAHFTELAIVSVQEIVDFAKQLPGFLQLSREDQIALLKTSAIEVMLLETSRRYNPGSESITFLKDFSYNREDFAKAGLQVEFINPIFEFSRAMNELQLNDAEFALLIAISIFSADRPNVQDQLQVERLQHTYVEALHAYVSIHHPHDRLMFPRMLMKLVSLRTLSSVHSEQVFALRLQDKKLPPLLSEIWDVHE
Hepatocyte nuclear factor 4-alpha (Homo sapiens), sequence (P41235 whole entry, looked up): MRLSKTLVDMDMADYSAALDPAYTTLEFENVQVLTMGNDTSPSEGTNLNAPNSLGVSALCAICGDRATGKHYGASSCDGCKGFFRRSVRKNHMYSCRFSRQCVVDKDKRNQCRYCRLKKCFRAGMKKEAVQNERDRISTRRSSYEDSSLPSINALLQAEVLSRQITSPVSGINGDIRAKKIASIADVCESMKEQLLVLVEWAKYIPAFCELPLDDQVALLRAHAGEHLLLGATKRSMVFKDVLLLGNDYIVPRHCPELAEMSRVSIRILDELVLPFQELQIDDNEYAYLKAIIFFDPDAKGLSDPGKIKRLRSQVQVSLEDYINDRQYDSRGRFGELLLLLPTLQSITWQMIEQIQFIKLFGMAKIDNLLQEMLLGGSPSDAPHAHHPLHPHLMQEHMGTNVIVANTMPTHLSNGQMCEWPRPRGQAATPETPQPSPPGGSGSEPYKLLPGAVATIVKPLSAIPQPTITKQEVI
X-box-binding protein 1 (Homo sapiens), sequence (P17861 whole entry, looked up): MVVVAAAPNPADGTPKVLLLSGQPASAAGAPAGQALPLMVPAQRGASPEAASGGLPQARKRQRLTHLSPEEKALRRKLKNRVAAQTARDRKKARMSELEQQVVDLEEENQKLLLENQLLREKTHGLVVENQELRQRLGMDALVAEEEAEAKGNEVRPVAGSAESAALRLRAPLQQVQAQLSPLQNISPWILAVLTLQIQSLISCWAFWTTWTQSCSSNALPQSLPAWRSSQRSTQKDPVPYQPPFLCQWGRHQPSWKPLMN
Nuclear receptor subfamily 4 group A member 2 (Homo sapiens), sequence (P43354 whole entry, looked up, the tested form may be a part): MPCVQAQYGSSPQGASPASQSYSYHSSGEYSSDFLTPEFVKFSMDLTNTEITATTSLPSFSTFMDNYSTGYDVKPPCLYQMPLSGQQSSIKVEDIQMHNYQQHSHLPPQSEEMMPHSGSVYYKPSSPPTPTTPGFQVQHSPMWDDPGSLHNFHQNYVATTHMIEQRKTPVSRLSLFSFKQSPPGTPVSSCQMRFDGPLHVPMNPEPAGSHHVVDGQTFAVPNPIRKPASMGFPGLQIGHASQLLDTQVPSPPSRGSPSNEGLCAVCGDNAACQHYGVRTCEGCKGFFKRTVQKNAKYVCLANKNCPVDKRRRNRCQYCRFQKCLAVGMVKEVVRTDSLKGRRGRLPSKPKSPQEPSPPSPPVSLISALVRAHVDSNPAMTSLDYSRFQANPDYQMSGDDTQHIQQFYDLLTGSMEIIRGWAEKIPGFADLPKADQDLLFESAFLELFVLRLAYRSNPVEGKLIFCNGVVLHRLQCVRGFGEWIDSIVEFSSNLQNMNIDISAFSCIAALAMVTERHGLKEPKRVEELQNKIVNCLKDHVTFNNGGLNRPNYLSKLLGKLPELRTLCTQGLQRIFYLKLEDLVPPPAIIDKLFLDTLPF
Estrogen receptor (Homo sapiens), sequence (P03372 whole entry, looked up, the tested form may be a part): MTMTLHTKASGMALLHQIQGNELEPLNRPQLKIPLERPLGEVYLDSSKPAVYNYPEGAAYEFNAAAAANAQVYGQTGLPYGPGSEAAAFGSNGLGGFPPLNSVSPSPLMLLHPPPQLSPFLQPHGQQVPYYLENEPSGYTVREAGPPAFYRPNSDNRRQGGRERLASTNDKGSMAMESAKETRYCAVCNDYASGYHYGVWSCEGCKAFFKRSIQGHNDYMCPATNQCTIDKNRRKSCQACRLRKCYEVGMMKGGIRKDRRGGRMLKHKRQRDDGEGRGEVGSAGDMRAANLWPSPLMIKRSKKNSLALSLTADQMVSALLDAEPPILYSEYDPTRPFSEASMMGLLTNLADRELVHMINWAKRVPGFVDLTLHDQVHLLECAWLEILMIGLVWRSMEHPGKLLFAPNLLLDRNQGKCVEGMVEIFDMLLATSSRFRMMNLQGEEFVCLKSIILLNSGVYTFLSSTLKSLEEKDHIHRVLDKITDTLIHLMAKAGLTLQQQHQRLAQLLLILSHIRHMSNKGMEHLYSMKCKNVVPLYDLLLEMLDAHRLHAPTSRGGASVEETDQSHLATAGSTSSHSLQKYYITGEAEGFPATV
Oxysterols receptor LXR-beta (Homo sapiens), sequence (P55055 whole entry, looked up, the tested form may be a part): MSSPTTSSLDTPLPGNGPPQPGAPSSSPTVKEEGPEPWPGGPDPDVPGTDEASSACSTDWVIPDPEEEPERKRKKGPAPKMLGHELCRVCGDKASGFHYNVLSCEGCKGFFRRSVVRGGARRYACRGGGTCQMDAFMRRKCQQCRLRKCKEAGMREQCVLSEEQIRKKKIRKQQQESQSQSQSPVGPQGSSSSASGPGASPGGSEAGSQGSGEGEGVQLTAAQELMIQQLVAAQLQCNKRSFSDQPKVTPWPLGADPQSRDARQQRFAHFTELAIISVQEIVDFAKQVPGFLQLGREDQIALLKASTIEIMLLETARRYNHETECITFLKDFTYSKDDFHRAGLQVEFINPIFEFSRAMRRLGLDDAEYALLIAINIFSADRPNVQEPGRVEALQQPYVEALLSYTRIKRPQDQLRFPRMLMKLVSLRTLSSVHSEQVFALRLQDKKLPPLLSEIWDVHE
Glucocorticoid receptor (Homo sapiens), sequence (P04150 whole entry, looked up, the tested form may be a part): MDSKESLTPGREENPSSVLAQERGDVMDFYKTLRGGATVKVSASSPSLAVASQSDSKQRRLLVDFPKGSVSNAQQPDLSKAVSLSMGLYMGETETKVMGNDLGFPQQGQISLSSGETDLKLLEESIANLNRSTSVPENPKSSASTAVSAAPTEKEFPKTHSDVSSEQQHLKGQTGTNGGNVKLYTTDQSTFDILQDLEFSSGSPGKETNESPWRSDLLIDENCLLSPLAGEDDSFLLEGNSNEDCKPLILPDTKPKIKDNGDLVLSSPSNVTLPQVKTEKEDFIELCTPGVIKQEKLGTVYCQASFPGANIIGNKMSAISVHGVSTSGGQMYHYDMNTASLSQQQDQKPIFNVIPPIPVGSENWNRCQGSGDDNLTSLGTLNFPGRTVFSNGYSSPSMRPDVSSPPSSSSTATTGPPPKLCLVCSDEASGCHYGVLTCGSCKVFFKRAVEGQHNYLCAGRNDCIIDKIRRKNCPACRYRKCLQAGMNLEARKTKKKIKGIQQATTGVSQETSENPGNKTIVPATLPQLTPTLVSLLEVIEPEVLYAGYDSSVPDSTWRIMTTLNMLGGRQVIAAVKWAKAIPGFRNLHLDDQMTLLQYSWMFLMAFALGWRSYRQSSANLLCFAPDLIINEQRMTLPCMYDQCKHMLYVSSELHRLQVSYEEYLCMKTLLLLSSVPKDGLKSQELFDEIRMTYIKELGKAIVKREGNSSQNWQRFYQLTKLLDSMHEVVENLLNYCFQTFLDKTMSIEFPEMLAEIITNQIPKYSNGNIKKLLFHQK
Transcriptional activator Myb (Homo sapiens), sequence (P10242 whole entry, looked up): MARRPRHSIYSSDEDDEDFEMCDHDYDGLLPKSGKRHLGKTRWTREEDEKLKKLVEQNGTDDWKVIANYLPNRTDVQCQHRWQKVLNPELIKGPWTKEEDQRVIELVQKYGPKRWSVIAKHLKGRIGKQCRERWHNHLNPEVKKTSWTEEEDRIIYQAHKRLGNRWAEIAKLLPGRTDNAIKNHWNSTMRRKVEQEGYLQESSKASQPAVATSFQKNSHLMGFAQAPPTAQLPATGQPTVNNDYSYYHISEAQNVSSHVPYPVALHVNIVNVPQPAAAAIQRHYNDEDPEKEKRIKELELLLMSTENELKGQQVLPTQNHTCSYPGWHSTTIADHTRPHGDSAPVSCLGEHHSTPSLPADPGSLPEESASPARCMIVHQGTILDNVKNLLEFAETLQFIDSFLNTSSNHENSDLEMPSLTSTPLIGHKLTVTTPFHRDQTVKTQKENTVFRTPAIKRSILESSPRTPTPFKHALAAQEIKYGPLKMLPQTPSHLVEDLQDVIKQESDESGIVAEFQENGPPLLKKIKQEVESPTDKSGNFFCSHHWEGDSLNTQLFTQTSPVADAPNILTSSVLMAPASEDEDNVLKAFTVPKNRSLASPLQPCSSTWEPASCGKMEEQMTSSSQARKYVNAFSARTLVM
Nuclear receptor subfamily 1 group I member 3 (Homo sapiens), sequence (Q14994 whole entry, looked up, the tested form may be a part): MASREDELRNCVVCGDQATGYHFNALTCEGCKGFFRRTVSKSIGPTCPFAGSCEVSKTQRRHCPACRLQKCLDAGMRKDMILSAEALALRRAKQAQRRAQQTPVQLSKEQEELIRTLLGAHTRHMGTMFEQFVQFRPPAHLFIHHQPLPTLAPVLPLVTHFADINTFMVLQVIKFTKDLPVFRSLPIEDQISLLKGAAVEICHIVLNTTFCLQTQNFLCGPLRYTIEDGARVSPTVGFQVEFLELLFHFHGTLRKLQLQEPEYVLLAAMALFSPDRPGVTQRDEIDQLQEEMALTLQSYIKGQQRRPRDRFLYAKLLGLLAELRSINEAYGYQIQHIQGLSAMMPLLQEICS

C=C(C)C(=O)OCCN(C)C
inactive: [1] | [2] | [3] | [4] | [5] | [6] | [7] | [8] | [9] | [10] | [11]

CC(=O)c1ccc(C)cc1
not listed: [2] | [5] | [8] | [10] | [17] | [18] | [19] | [20]
inactive: all other assays above

CC(=O)Nc1cc(S(=O)(=O)O)cc2cc(S(=O)(=O)O)c(N=Nc3ccccc3)c(O)c12
inactive: [1] | [12] | [3] | [6] | [8] | [17] | [14] | [15] | [16] | [11]

O=S1(=O)CC(Cl)(Cl)C(Cl)(Cl)C1
active: [3] 3.71 µM
not listed: [2] | [4] | [8] | [15]
inactive: all other assays above

CC(=O)CCC(=O)O
inactive: [1] | [12] | [3] | [6] | [7] | [13] | [17] | [16] | [11]

CCCCOC(=O)C(C)OC(=O)CCC (centres undefined)
inactive: [1] | [12] | [3] | [18] | [6] | [8] | [13] | [14] | [9] | [15] | [11]

COc1cc(OC)c2ccc(=O)oc2c1
inactive: [1] | [12] | [6] | [8] | [9] | [15] | [16] | [10] | [11]

CCCCCCOc1ccc(O)cc1
inactive: [12] | [6] | [17] | [14] | [16] | [11]
active: [1] 20.5 µM | [3] 33.4 µM | [5] 2.85 µM

CC(C)=CCCC(C)=CC(=O)O
inactive: [1] | [12] | [6] | [17] | [14] | [15] | [11]
